Compounds with a hit are over-represented: about 9.2% of the library has one in this group of screens.
ALDH1A1 block = ALDH1A1 (human) enzyme inhibition | P00352 | Purified ALDH1A1, NADH fluorescence, propionaldehyde substrate | Potency, µM (titrated, usually from 75.3 µM), for the others: at the top dose activity, negative = inhibition, hits mostly inhibitors | hit rate 7.3% among 220,000;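 further: plate controls were no enzyme wells and a reference inhibitor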
HTT cytoprotect = protects HTT-Q103 PC12 cells, measured by ATP. PC12 HTT-Q103 induced, cytoprotection, ATP luminescence, 40 h. Potency, µM (top dose mostly 56.4 µM), for inactives: cytoprotection (ATP increase), hits mostly activators. hit rate 0.14% among 230,000. AID 1471; active means well fitted curve in the direction sought with a large enough effect; inconclusive means small, poorly fitted or top-dose-only effect, or another doubt; inactive means no such curve, though single readings can be large; an effect the other way counts as inactive or inconclusive; further: % of control where 0% means no effect; nearly all actives have a fitted effect of over 45% in size
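PC12 cells stably carrying ecdysone-inducible Htt exon 1 (Q103)–GFP were induced with 100 nM tebufenozide (final) alongside library compounds in a dose series. Cytoprotection was scored as retained ATP by ATPlite luminescence.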
HttQ103 aggreg = inhibitors of mutant huntingtin aggregate formation in PC12 cells. PC12 HttQ103-GFP aggregates, Acumen cytometry, 40 h. Potency, µM (highest dose often 46.1 µM), inactives show at the highest dose activity change, negative = inhibition, most hits filed as inhibitors. hit rate 1.1% among 220,000. AID 1688; active means well fitted curve in the direction sought with a large enough effect; inconclusive means small, poorly fitted or top-dose-only effect, or another doubt; inactive means no such curve, though single readings can be large; an effect the other way counts as inactive or inconclusive; further: on the % scale 0 is the no-effect control and ±100 the full control effect; nearly all actives have a fitted effect of over 60% in size
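Compounds (qHTS titration) were added to PC12 cells expressing an ecdysone-driven HTT exon 1 Q103–GFP fusion after induction with 100 nM tebufenozide. Aggregate formation was measured as GFP objects in cell lysates.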
LMNA splice mod = modulators of lamin A splicing | HeLa LMNA splicing GFP/RFP minigene ratio, 48 h | Potency, µM (doses to about 46.1 µM), inactives show top-dose ratio change, negative = inhibition, actives largely listed as inhibitors | AID 1487 | hit rate 0.01% among 200,000; active means well fitted inhibition curve with a large enough effect in the signal ratio, with a control signal flat, not every such curve was filed as active; inconclusive means small, poorly fitted or top-dose-only effect, or effect the other way, or a change in a side signal; the % refers to the signal ratio; further: on the % scale 0 is the no-effect control and ±100 the full control effect
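S3 HeLa stable clones carrying a lamin A-EGFP splicing minigene plus DsRed2 were seeded at 600 cells/well in Opti-MEM with 2% FBS, pin-dosed and incubated 48 h at 37°C. Acumen cytometry (488 nm) gave the GFP/RFP total-intensity ratio.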
JMJD2E inh = inhibitors of human JMJD2E histone demethylase. B2RXH2. hit rate 1.6% among 230,000. JMJD2E catalytic domain, FDH-coupled NADH fluorescence (FDH is formaldehyde dehydrogenase). Potency, µM (doses to about 57.1 µM), inactives show top-dose activity change, negative = inhibition, actives largely listed as inhibitors;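 further: 0% = wells with enzyme and -100% = buffer wells without enzyme; nearly all actives have a fitted effect of over 50% in size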
HPGD block = HPGD (human) dehydrogenase inhibition; purified HPGD, NADH fluorescence kinetic, PGE2 substrate; hit rate 4.3% among 150,000; Potency, µM, inactives show top-dose activity change, negative = inhibition, hits mostly inhibitors; further: on the % scale 0 is the no-effect control and ±100 the full control effect
Target sequence (P15428 whole entry, looked up): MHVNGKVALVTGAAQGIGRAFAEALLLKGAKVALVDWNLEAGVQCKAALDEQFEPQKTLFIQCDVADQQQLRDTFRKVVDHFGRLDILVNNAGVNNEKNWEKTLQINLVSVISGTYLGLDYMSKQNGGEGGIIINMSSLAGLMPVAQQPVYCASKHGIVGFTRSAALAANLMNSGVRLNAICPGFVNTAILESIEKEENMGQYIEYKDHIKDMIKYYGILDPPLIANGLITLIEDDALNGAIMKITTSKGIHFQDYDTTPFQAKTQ
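20 nM HPGD preincubated 15 min at room temperature with compound in 50 mM Tris-HCl pH 8, 0.01% Tween 20. Started with 1 mM NAD+ and 30 uM prostaglandin E2; NADH fluorescence (360/450 nm) read 5 times over 30-s intervals, last minus first.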
Active calls of the source: *; [ ] = dose if it differs, or a comment. Unless noted, the call rests on the fitted dose curve; in most records, active means well fitted inhibition curve with a large enough effect (not every such curve was filed as active); inconclusive means small, poorly fitted or top-dose-only effect, or another doubt; inactive means no such curve, though single readings can be large or run the other way. Potency means the concentration at half of the fitted maximal effect.

Results for COc1ccc2c3c([nH]c2c1)C(C)N(C(C)=O)CC3 (stereo not drawn) ?
HTT cytoprotect: -15%[10 µM]; HttQ103 aggreg: -11%[9.22 µM]; JMJD2E inh: -14%

Results for CSC(SC)=C(C#N)C(=O)c1ccccc1 ?
ALDH1A1 block: 22µM*; HTT cytoprotect: -32%[10 µM]; HttQ103 aggreg: 7%[9.22 µM]; LMNA splice mod: inconclusive; JMJD2E inh: -26%

What do the screens show for `COCC(C)NC(=O)NC1(C(F)(F)F)Oc2ccc(Cl)cc2O1` (stereo not drawn)?
ALDH1A1 block: 22µM*; HTT cytoprotect: -2%; HttQ103 aggreg: 4%; LMNA splice mod: inconclusive; JMJD2E inh: inconclusive

How did CCCOc1ccc(N2C(=O)CC(SCc3nc4ccccc4[nH]3)C2=O)cc1 (stereo not drawn) do in these assays?
ALDH1A1 block: 16µM*; HTT cytoprotect: 6%[10 µM]; HttQ103 aggreg: 1%[9.22 µM]; LMNA splice mod: inconclusive; JMJD2E inh: 3%

What do the screens show for `Cc1cccnc1NC(=S)Nc1ccc(Cl)c(Cl)c1`?
ALDH1A1 block: -13%; HTT cytoprotect: 16%[10 µM]; HttQ103 aggreg: 15%[9.22 µM]; JMJD2E inh: -26%

Results for CCc1cc2c(=O)c(-c3ccc4c(c3)OCCO4)coc2cc1OS(C)(=O)=O ?
ALDH1A1 block: inconclusive; HTT cytoprotect: 2%[10 µM]; HttQ103 aggreg: inconclusive; LMNA splice mod: inconclusive; JMJD2E inh: -2%; HPGD block: -23%

How did O=C(O)[C@H](CCc1ccccc1)N1C(=O)c2ccccc2C1=O do in these assays?
ALDH1A1 block: -10%[13.5 µM]; HTT cytoprotect: -13%[10 µM]; HPGD block: -7%

What do the screens show for `Cc1scc(-c2n[nH]c(=S)n2C(C)c2ccccc2)c1C` (stereo not drawn)?
ALDH1A1 block: inconclusive; HTT cytoprotect: 12%[10 µM]; HttQ103 aggreg: 21%; LMNA splice mod: inconclusive; JMJD2E inh: 4%; HPGD block: 25µM*

Results for COc1ccc(CCNC(=O)C2CCN(S(=O)(=O)c3c(C)noc3/C=C/c3ccc(C)cc3)CC2)cc1OC ?
LMNA splice mod: -1%[46 µM]

What do the screens show for `COc1cc(C2C(C(=O)c3ccco3)=C(O)C(=O)N2CCc2ccccc2)ccc1O` (stereo not drawn)?
ALDH1A1 block: 6%; HTT cytoprotect: 9%[10 µM]; HttQ103 aggreg: -9%; LMNA splice mod: -7%; JMJD2E inh: -10%; HPGD block: -12%

What do the screens show for `Cc1cc(=O)n(Cc2ccc(Br)cc2F)c2c1c(C)nn2-c1ccccc1`?
LMNA splice mod: 11%[46 µM]

Results for COc1ccc(NC(=O)COC(=O)c2ccc([N+](=O)[O-])o2)cc1Cl ?
ALDH1A1 block: 22µM*; HTT cytoprotect: -16%; HttQ103 aggreg: 13%; LMNA splice mod: 17%[46 µM]; JMJD2E inh: 2%

What do the screens show for `Cc1ccc(-n2cccc2/C=C2/C(=N)N3C(=NC2=O)SN=C3S(C)(=O)=O)cc1`?
ALDH1A1 block: inconclusive; HTT cytoprotect: -18%; HttQ103 aggreg: 19%; LMNA splice mod: inconclusive; JMJD2E inh: 5%

Results for CCOc1ccc(CCNC(=O)C2CCN(c3ncnc4c3nc3n4CCCCC3)CC2)cc1 ?
LMNA splice mod: -10%[46 µM]

How did Cc1ccc([N+](=O)[O-])c(OCCN2CCCCCC2)c1 do in these assays?
ALDH1A1 block: 15µM*; HTT cytoprotect: 31%[10 µM]; HttQ103 aggreg: 19%; LMNA splice mod: inconclusive; JMJD2E inh: -9%; HPGD block: -12%

What do the screens show for `Cc1ccc(CNC(=O)CCS(=O)(=O)c2ccc(Br)cc2)cc1`?
ALDH1A1 block: -9%; HTT cytoprotect: -39%; HttQ103 aggreg: 11%; JMJD2E inh: 11µM*

How did COC1=C(Nc2ccccc2OC)C(=O)c2ccccc2C1=O do in these assays?
HTT cytoprotect: -24%[10 µM]; HttQ103 aggreg: -44%[9.22 µM]; JMJD2E inh: inconclusive
